Unmarked numbers belong to inactive results. Calls of active or inactive are those of the source. Calls follow the shape of the dose curve; as a rule, active = well fitted inhibition curve with a large enough effect; inconclusive = small, poorly fitted or top-dose-only effect; inactive = flat fitted curve, though single readings scatter.
target: Luciferin 4-monooxygenase (Photinus pyralis) (UniProt P08659); assay: Primary firefly luciferase (FLuc) qHTS assay for identification of artifact compounds. (AID 1845220); conditions: purified firefly luciferase, luminescence, 5 min; series mostly up to 54.1 µM; activity change, negative = inhibition: at the top concentration; also: nearly all actives have a fitted effect of over 60% in size
From the text: PI: Alexander Tropsha Ph.D.
UNC Eshelman School of Pharmacy
University of North Carolina, Chapel Hill, North Carolina
Hits from high-throughput screening (HTS) of chemical libraries are often false positives due to their interference with the assay detection technology. In response to this problem, we generated the largest publicly available library of chemical liabilities and developed a free webtool to predict HTS artifacts, both of which are described herein. More specifically, we generated, curated, and integrated HTS datasets for thiol reactivity, redox activity, and luciferase (firefly and nano) activity. Using these curated datasets, we developed and validated several Quantitative Structure-Interference Relationship (QSIR) models to predict nuisance behavior. […] These models were employed for virtual profiling of the National Center for Advancing Translational Science's (NCATS) in-house library, and 256 compounds for each assay were selected for the experimental validation of nuisance behavior. The BA for these external predictions ranged from 58 to 78% for compounds within the applicability domains of the models. […] The models developed in this study, along with aggregation models previously developed by our group (SCAM Detective) were implemented in "Liability Predictor," an online tool which may be used as part of chemical library design or for triaging HTS hits. Both the models and the curated datasets are publicly available at https://liability.mml.unc.edu/.
SEQUENCE No. (e.g., 1, 2, 3, etc.); […] (e.g., Cells, Incubation, Reagent, etc.); VALUE; DESCRIPTION.
1; Reagent; 3 uL; Luciferase substrate mixture.
2; Compounds and control; 16 nL; Kalypsis pin tool (Wako USA) equipped with a 1536-well pin head.
4; Reagent; 1 uL; Luciferase enzyme.
6; Detection; Luminescence, ViewLux microplate reader.
NOTES (numbers refer to Sequence numbers above)
1. 3 uL of luciferase substrate mixture containing D-luciferin and ATP (final concentrations of 10 uM and 10 uM, respectively) in assay buffer (10 mM Mg-acetate, 0.01% Tween-20, 0.05% bovine serum albumin, 50 mM Tris acetate, pH 7.6) was dispensed into all wells of a 1536-well assay plate (solid-bottom white plate; Greiner Bio One, Monroe, NC).
2. A Wako Pin-tool (Wako Automation, Richmond, VA) was used to transfer 16 nL of compounds (consisting of 7-plates in qHTS format, final concentration range 18.3 nM to 114 uM) or control PTC124 (final concentration range 1.22 nM to 40 uM).
3. 15 min. incubation at room temperature protected from light.
4. 1 uL of luciferase enzyme (final concentration 10 nM, Photinus pyralis luciferase) or buffer was dispensed for a final assay volume of 4 uL.
5. Plates were centrifuged (121xg, 15 seconds) and incubated for 5 minutes.
6. Samples were read for luminescence on a ViewLux CCD imager (PerkinElmer). Data were normalized to no-enzyme (0% activity) and no-inhibitor (DMSO; 100%) controls and the resulting percent inhibition data were fitted to a 4-parameter Hill equation using NCATS in-house software.

| SMILES | outcome | activity change, negative = inhibition |
| --- | --- | --- |
| CO[C@H]1[C@@H](O)[C@@H](C)O[C@@H](O[C@@H]2C=C3C(OC(C)=O)CC4(O)C(CC[C@]5(C)[C@@H](C6=CC(=O)OC6)CC[C@]45O)[C@@]3(C)CC2)[C@@H]1O (stereo not given in full) | inactive [at 25.7 µM] |  |
| C[C@]12CC[C@H](O)C[C@@H]1CC[C@@H]1[C@@H]2CC[C@]2(C)C(=O)CC[C@@H]12 | inactive |  |
| COC1(C[S@@](=O)c2ccccc2)CCN(CCc2c[nH]c3ccc(F)cc23)CC1 |  | 0.228% |
| Cc1ccccc1C1=CCN(C)CC1 | inactive |  |
| CCOC(=O)C1(CCc2ccccc2)CCN(Cc2ccc(NC(C)=O)cc2)CC1 |  | 3.83% |
| C[C@@H]1C[C@@H](O)[C@]2(O)O[C@@H]3C[C@@]4(C=O)C(CC[C@@H]5C4CC[C@]4(C)[C@@](O)(C6=CC(=O)OC6)CC[C@]54O)C[C@H]3OC2O1 (stereo not given in full) | inactive [at 25.7 µM] |  |
| COC1CC(O[C@H]2CC[C@]3(C=O)C4CC[C@]5(C)[C@@H](C6=CC(=O)OC6)CC[C@]5(O)[C@@H]4CC[C@@H]3C2)OC(C)C1O[C@@H]1O[C@H](CO)[C@@H](O[C@@H]2O[C@H](CO)[C@@H](O)[C@H](O)[C@H]2O)[C@H](O)[C@H]1O (stereo not given in full) |  | 0.154% [at 11.6 µM] |
| C=CCN1CC[C@]23c4c5ccc(O)c4O[C@H]2[C@@H](O)CC[C@@]3(O)[C@H]1C5 |  | -5.63% |
| C=CC(C)(C)c1[nH]c2c(CC=C(C)C)cc(CC=C(C)C)cc2c1C[C@@H]1NC(=O)[C@H](C)NC1=O |  | 2.24% |
| COC(=O)[C@@]1(C)C(=O)C=C[C@]2(C)c3c(O)cc(C(C)C)cc3[C@H](O)[C@@H](OC(C)=O)C12 (stereo not given in full) | inactive [at 25.7 µM] |  |
| COCC(C(=O)OC1CC2CCC(C1)N2C)c1ccccc1 (stereo not given) |  | 1.96% |
| C[C@@H]1[C@H](O)[C@@H](C)/C=C/C=C/CC/C=C/C=C/C=C/C=C/[C@H](O[C@H]2O[C@@H](C)[C@H](O)[C@@H](N)[C@H]2O)C[C@@H]2O[C@](O)(C[C@@H](O)[C@H](O)CC[C@@H](O)C[C@@H](O)C[C@@H](O)CC(=O)O[C@H]1C)C[C@H](O)[C@H]2C(=O)O |  | 0.14% [at 25.7 µM] |
| CN1CCc2cc3c(cc2[C@H]1[C@@H]1OC(=O)c2c1ccc1c2OCO1)OCO3 | inactive |  |
| COc1cc(O)c2c(c1)CCC[C@@H](O)[C@H](O)C(=O)/C=C\C[C@H](C)OC2=O |  | -8.51% |
| N#Cc1ccccc1-c1cc(-c2ccccn2)cn(-c2ccccc2)c1=O |  | -14% |
| CC1(C)C(=O)N(c2ccc(C#N)c(C(F)(F)F)c2)C(=O)N1CCCCO | inactive |  |
| CC[C@H](O)[C@@H](C)[C@H]1O[C@@H]1C[C@H](C)/C=C/C=C(\C)[C@H]1OC(=O)C[C@H](O)CC[C@@](C)(O)[C@@H](OC(C)=O)/C=C/[C@@H]1C |  | -6.15% |
| COc1ccc(C23CCC(=O)C=C2N(C)CC3)cc1OC (stereo not given) |  | -8.75% |
| Cc1ccc(-n2nccn2)c(C(=O)N2CCN(c3nc4cc(Cl)ccc4o3)CCC2C)c1 (stereo not given) | inactive |  |
| CN(C)[C@@H]1C(=O)C(C(N)=O)=C(O)[C@@]2(O)C(=O)C3=C(O)c4c(O)ccc(Cl)c4[C@@](C)(O)C3C[C@@H]12 (stereo not given in full) |  | -2.44% |

| SMILES | outcome | activity change, negative = inhibition |
| --- | --- | --- |
| CS[C@]1(CO)C(=O)N2[C@H]3C(=CC=C[C@@H]3O)C[C@@]2(SC)C(=O)N1C | inactive |  |
| CC1CCCCCC(=O)c2c(O)cc(O)cc2CC(=O)O1 (stereo not given) |  | 1.96% |
| C[C@]12CC[C@H](O[C@@H]3O[C@H](CO)[C@@H](O)[C@H](O)[C@H]3O)CC1CC[C@@H]1C2CC[C@]2(C)[C@@H](C3=CC(=O)OC3)CC[C@]12O (stereo not given in full) | inactive [at 25.7 µM] |  |
| CN1CN(c2ccccc2)C2(CCN(CCCC(=O)c3ccc(F)cc3)CC2)C1=O |  | -0.252% |
| CCC(C)C1NC(=O)C(C(C)=O)=C1O (stereo not given) |  | 0.04% [at 86.2 µM] |
| Nc1ncnc2c1ncn2[C@@H]1O[C@@H]2COP(O)(=S)O[C@H]2[C@H]1O (stereo not given in full) | inactive [at 11.6 µM] |  |
| CO/C1=C\C(C)=C\[C@@H](C)[C@@H](O)[C@@H](C)C/C(C)=C/C=C/[C@H](OC)[C@@H]([C@@H](C)[C@@H](O)[C@H](C)[C@@]2(O)C[C@@H](O)[C@H](C)[C@@H](C(C)C)O2)OC1=O |  | 0.787% [at 25.7 µM] |
| C=CCN1CCC2(C)c3cc(O)ccc3C[C@H]1[C@H]2C | inactive |  |
| CCOP(=O)(OCC)Oc1ccc2c(C)cc(=O)oc2c1 |  | -8.54% |
| c1cncc(OC[C@@H]2CCN2)c1 |  | 2.01% |
| Cc1cccc(NC(=O)c2ccc(C(F)(F)F)cc2C(=O)O)n1 |  | -4.23% |
| C/C=C1/CN2CC[C@]34C(=Nc5ccccc53)[C@@H]2C[C@@H]1[C@H]4C(=O)OC |  | -2.41% |
| C[C@@H]1O[C@@H](OC2CCC3(C=O)C(CCC4C3CCC3(C)C(C5=CC(=O)OC5)C(O)CC43O)C2)[C@H](O)[C@H](O)[C@H]1O[C@@H]1O[C@H](CO)[C@@H](O)[C@H](O)[C@H]1O (stereo not given in full) | inactive [at 25.7 µM] |  |
| CN1C(=O)[C@]23CC4C(C)(C)[C@@]5(C[C@@]41CN2CC[C@@]3(C)O)C(=O)Nc1c5ccc2c1OC=CC(C)(C)O2 (stereo not given in full) |  | -1.98% [at 25.7 µM] |
| COc1cc2c(cc1O)C1(C)CCC(O)C(C)(C)C1CC2=O (stereo not given) |  | 0.997% |
| COc1ccc(CN(C(=O)[C@@H](N)Cc2c(C)cc(C(N)=O)cc2C)[C@@H](C)c2ncc(-c3ccccc3)[nH]2)cc1C(=O)O |  | -13.6% |
| C/C=C(/C)C1C=CC2CC(C)CC(C)C2C1/C(O)=C1\C(=O)NC(CC(C)(O)C(=O)O)C1=O (stereo not given) | inactive [at 25.7 µM] |  |
| CC[C@@H]1/C=C/C=C/C[C@H](C)C(O)[C@](C)(O)C(=O)[C@H](C)C(O)[C@H](C)C(=O)[C@H](C)[C@@H](O)[C@H](C)/C=C/C(=O)O[C@H]2[C@@H](C)[C@@H](CC1)O[C@]1(O[C@H](C[C@H](C)O)[C@H](C)CC1=O)[C@@H]2C (stereo not given in full) | inactive [at 11.6 µM] |  |
| CCCCCn1cc(C(=O)c2cccc3ccccc23)c2ccccc21 | inactive |  |
| O=C1Nc2ccc3ncsc3c2/C1=C/c1cnc[nH]1 | inactive |  |

From PubChem BioAssay (NCATS)
